# Source: PubChem (National Center for Advancing Translational Sciences (NCATS))
# The list is not random: actives were taken first. Their share in the collection is about 21%.
# TDP1 cell CPT – qHTS for Inhibitors of human tyrosyl-DNA phosphodiesterase 1 (TDP1): qHTS in cells in presence of CPT; chicken DT40 Tdp1-/-;hTDP1 cells + 20 nM CPT, ATP luminescence, 48 h; 12% of 420,000 active; Potency, µM (highest dose often 46.2 µM), hits mostly inhibitors; note: nearly all actives have a fitted effect of over 55% in size
#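 Chicken DT40 Tdp1-/- cells complemented with human TDP1, 400 cells/well, exposed to compounds plus 20 nM camptothecin for at least 48 h at 37 C; viability read as ATP content by CellTiter-Glo luminescence.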
# VP16 counter – VP16 counterscreen qHTS for inhibitors of ROR gamma transcriptional activity | Drosophila S2 Gal4-VP16 UAS-luciferase, luminescence, 20 h | Potency, µM (doses to about 53.6 µM), usual class: inhibitors | 3.5% of 310,000 active;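 note: Gal4-VP16 expression switched on by copper sulfate through the metallothionein promoter; nearly all actives have a fitted effect of over 50% in size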
# RORg inh – qHTS for inhibitors of ROR gamma transcriptional activity; Nuclear receptor ROR-gamma (Mus musculus), P51450; Drosophila S2 Gal4-RORgamma UAS-luciferase reporter, 20 h; Potency, µM (top dose mostly 53.6 µM), actives largely listed as inhibitors; 5.4% of 310,000 active; AID 2551, 2010; note: nearly all actives have a fitted effect of over 60% in size
# Target sequence (P51450 whole entry, looked up, the tested form may be a part): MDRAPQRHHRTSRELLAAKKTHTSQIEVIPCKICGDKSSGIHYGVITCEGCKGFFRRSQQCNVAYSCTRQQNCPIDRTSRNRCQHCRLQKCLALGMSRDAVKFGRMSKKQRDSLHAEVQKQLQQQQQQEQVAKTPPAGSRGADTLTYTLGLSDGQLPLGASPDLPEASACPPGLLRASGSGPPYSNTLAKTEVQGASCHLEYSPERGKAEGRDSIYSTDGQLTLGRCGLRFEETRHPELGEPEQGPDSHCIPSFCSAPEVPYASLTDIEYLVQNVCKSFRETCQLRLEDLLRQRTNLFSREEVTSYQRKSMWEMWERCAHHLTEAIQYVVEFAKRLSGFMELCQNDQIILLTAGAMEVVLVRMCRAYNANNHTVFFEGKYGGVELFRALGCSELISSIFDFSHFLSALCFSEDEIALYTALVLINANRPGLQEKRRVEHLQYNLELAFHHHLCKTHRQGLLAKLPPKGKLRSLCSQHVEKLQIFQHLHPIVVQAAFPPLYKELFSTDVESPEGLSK
#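 Stably transfected Drosophila Schneider cells are the test system, with ROR gamma fused to Gal4 and luciferase under UAS control; luminescence is read after 20 hr of 700 uM copper sulfate induction at ambient temperature.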
# IL-1B inflam inh – qHTS for Inhibitors of Inflammasome Signaling: IL-1-beta AlphaLISA Primary Screen. THP-1 LPS/ATP IL-1B secretion, AlphaLISA, 16 h; hits give low values. activity change, % at 57.5 µM. 4.7% of 360,000 active. AID 743279, 2014; in the data active = activity change below about -50%; inconclusive = mostly about -30% to -49%
#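 Secreted IL-1B measured by AlphaLISA bead assay after 16 h compound exposure of THP-1 cells; compounds (final up to 57.5 uM) added 1 h before LPS (250 ng/mL) and ATP (1.25 mM) stimulation; lower signal means less secretion.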
# TDP1 cell noCPT – qHTS for Inhibitors of human tyrosyl-DNA phosphodiesterase 1 (TDP1): qHTS in cells in absence of CPT | Potency, µM (highest dose often 46.2 µM), usual class: inhibitors | DT40 Tdp1-/- hTDP1 cells, no CPT, ATP luminescence, 48 h | 15% of 420,000 active | AID 686978, 2013; note: nearly all actives have a fitted effect of over 55% in size
#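 Luminescent ATP content (CellTiter-Glo) served as the growth readout. Knockout chicken DT40 cells expressing human TDP1 were exposed to compounds without camptothecin for a minimum 48 hr at 37 °C.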
# ELG1 repair inh – qHTS screen for small molecules that inhibit ELG1-dependent DNA repair in human embryonic kidney (HEK293T) cells expressing luciferase-tagged ELG1. 2.3% of 330,000 active. Potency, µM (top dose mostly 46.1 µM), usual class: inhibitors. HEK293T ELG1-luciferase reporter, luminescence, 16 h; DNA damage induced by 5-fluorouridine; note: nearly all actives have a fitted effect of over 55% in size
#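 Quantitative HTS, concentration-response format. 2,000 cells/well co-treated with 5-fluorouridine and compound, 16 hr in 5% CO2 at 37 °C; ONE-Glo luminescence read after 30 min.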
# Hits are given with their value; n = inactive; u = inconclusive; x = not tested or not shown; [ ] = dose if it differs, or a comment. Unless noted, calls come from the whole dose curve; as a rule, active = well fitted curve in the direction sought with a large enough effect; inconclusive = small, poorly fitted or top-dose-only effect, or another doubt; inactive = no such curve, though single readings can be large; an effect the other way counts as inactive or inconclusive.
SMILES,TDP1 cell CPT,VP16 counter,RORg inh,IL-1B inflam inh,TDP1 cell noCPT,ELG1 repair inh
COc1cc(-c2n[nH]c(=S)n2-c2ccc(Br)cc2)cc(OC)c1OC,n,u,8.9µM,n,n,n
CCN1CCN(c2nc3c(c(=O)[nH]c(=O)n3C)n2Cc2cccc(C)c2)CC1,n,x,x,n,n,x
O=C(N/N=C/c1ccccn1)c1cc(-c2ccc(Cl)s2)[nH]n1,23µM,n,u,n,16µM,n
Cn1c(=O)c2c(SCC(=O)NCc3ccco3)nc(CC(C)(C)C)nc2n(C)c1=O,u,n,n,n,18µM,u
CCCS(=O)(=O)NC(=O)C1(C)CCCN(C(=O)c2ccccc2C(F)(F)F)C1 (stereo not given),n,x,x,n,n,x
CC(=O)NC(c1ccc(F)c(F)c1)c1nc(-c2cnn(C)c2)cs1 (stereo not given),n,x,x,n,n,x
Cc1ccccc1N1CCN(C2CCCN(C(=O)CCc3c(C)noc3C)C2)CC1 (stereo not given),u,n,n,n,23µM,u
CC(OC(=O)CNC(=O)c1ccc2ccccc2c1)C(=O)NC1CCCCC1C (stereo not given),n,n,n,n,n,n
Cc1ccc(NC(=O)COC(=O)C2(c3ccc(Cl)cc3)CCCC2)cc1,23µM,u,u,u,23µM,n
Cc1ccc(NC(=O)CN2CCN(c3ccccn3)CC2)cc1S(=O)(=O)N(C)C,u,n,n,n,n,n
CCOC(=O)C1CCCCN1S(=O)(=O)c1cc2c(cc1C)NC(=O)CO2 (stereo not given),u,n,n,n,u,n
CN(/N=C/c1ccc(O)cc1O)c1ncc(C(F)(F)F)cc1Cl,u,n,7.9µM,n,u,n
Cc1cccc(COCC(CC(C)C)N2CCN(C(=O)c3ccc(C(F)(F)F)cc3)CCC2=O)c1 (stereo not given),23.1µM,u,u,-53.8,u,n
CCc1cccc(C)c1NC(=O)CCn1nc(C)c2c(C)n(-c3ccccc3)nc2c1=O,n,x,x,x,n,x
Cc1cc2c(c(/C=C/C(=O)c3ccccc3)c1)OC1(C=C2)Oc2ccccc2C(=O)N1C (stereo not given),u,n,n,-104,26µM,u
COc1ccccc1OCC(=O)NNC(=O)C1CCN(c2ncnc3sc(C)c(C)c23)CC1,u,x,x,n,13µM,u
Cc1ccc(C(=O)O/N=C/c2c(N3CCOCC3)n(C)c3ccccc23)cc1,3.3µM,3.5µM,1.1µM,n,4.1µM,u
Cn1c(=O)[nH]c(=O)c2c1nc(CN1CCN(c3ccccc3F)CC1)n2CCCc1ccccc1,u,n,n,n,14µM,6.5µM
Cc1cccc(C(=O)N2CCC(=O)N([C@H](COCc3ccc(Cl)cc3)Cc3ccccc3)CC2)c1,u,n,n,n,u,x
O=C(N/N=C/c1c[nH]c2ccccc12)C1CC1c1ccccc1 (stereo not given),12µM,u,u,n,21µM,n
CCOC(=O)c1ccc(NC(=O)C2CCN(S(=O)(=O)CC)CC2)cc1,n,n,n,n,n,n
COc1cccc(NC(=O)C(=O)NCC(c2ccc3c(c2)OCO3)N2CCOCC2)c1 (stereo not given),u,x,x,x,16µM,x
CC(C)Sc1oc(-c2ccco2)nc1S(=O)(=O)c1ccc(F)cc1,u,n,u,n,u,n
O=C1COc2ccc(S(=O)(=O)N3CCC(C(=O)NCc4ccccc4)CC3)cc2N1,n,n,n,n,n,n
